Common to all, as to experiment: DAPPL (digital affinity profiling via proximity ligation, sequencing); 10 mM Tris-HCl pH 7.5, 50 mM NaCl, 1 mM DTT, 4% glycerol, room temperature, 30 min; GST-TFs on glutathione beads, 16-mer random dsDNA library, 0.1% formaldehyde crosslink after washing; high values mean tight binding
The target of assay [1] is T1, FLI1 (Homo sapiens, UniProt Q01543 1-452).
T1 sequence: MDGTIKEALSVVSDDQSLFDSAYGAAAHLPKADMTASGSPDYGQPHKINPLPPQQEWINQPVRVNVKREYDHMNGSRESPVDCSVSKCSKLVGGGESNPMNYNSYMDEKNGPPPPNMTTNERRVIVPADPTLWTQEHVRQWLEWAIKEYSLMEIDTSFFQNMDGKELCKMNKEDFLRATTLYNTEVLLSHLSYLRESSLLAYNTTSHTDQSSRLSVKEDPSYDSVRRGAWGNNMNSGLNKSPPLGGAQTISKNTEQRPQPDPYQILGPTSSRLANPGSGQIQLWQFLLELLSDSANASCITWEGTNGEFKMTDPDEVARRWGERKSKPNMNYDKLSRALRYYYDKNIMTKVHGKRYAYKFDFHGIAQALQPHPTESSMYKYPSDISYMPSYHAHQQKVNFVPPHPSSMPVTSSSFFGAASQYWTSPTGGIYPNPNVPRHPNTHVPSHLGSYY
To be noted: protein: recombinant; tags: N-terminal GST; dsDNA, one strand shown. The method in brief: (§1)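 After expression in yeast as GST fusions, human transcription factors were bound to glutathione beads, DNA-barcoded and mixed with a tag-only sample. The pools were incubated with 200 nmole of a 16-mer random double-stranded DNA library in Tris/NaCl/DTT/glycerol buffer (30 min, room temperature), washed and crosslinked with 0.1% formaldehyde. Proximity ligation with BsaI/T4 ligase ran for 1 h at 37 °C, before PCR amplification and sequencing on an Illumina NextSeq500. Binding signal is a hexamer's read frequency for a factor divided by its frequency for the tag-only sample.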

Assay [2] concerns the target T2, ELK1 (Homo sapiens, UniProt P19419 1-428).
T2 sequence: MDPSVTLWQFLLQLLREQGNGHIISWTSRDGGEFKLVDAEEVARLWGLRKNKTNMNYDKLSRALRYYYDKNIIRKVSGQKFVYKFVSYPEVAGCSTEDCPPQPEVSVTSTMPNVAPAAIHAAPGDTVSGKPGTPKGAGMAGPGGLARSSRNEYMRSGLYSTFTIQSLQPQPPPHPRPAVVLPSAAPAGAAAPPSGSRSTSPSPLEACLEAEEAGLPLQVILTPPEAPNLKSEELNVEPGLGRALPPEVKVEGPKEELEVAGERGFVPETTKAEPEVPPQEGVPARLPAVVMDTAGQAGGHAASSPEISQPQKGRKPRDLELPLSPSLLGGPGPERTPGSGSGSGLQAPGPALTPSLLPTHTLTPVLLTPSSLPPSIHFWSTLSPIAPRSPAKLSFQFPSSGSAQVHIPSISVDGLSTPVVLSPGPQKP
To be noted: protein: recombinant; tags: N-terminal GST; dsDNA, one strand shown. The method in brief:
as §1

For assay [3], the target named is T3, GABPA (Homo sapiens, UniProt Q06546 1-454).
T3 sequence: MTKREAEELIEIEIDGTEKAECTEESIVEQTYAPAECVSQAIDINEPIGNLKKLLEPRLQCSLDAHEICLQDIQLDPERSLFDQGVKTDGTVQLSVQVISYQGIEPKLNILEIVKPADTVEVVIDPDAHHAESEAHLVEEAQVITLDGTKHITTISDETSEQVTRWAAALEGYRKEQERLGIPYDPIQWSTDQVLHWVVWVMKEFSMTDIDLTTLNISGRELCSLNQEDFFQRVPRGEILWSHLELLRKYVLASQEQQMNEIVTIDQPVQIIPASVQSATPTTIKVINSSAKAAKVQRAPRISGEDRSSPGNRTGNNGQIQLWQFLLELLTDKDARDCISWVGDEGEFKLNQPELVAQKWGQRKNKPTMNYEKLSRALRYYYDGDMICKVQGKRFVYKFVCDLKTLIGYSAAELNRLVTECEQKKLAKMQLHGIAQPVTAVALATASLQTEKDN
The following applies: protein: recombinant; tags: N-terminal GST; dsDNA, one strand shown. The procedure, abridged: as §1

Assay [4] concerns the target T4, ERG (Homo sapiens, UniProt P11308 1-479).
T4 sequence: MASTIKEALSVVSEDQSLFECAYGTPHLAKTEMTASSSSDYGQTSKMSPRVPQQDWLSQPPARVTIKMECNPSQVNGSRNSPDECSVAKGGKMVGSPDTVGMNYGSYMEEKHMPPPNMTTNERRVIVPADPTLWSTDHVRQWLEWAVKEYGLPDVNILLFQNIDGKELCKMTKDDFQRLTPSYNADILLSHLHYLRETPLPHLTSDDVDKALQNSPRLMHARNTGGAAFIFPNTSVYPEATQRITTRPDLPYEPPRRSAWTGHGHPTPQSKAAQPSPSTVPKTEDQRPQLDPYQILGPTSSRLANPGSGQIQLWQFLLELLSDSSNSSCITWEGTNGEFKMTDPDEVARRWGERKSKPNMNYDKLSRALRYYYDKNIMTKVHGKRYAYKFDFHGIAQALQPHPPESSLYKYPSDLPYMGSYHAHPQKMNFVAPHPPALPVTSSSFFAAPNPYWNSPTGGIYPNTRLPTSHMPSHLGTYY
The following applies: protein: recombinant; tags: N-terminal GST; dsDNA, one strand shown. The method in brief: as §1

Assay [5] deals with ELF1 (Homo sapiens, UniProt P32519 1-619). To be noted: protein: recombinant; tags: N-terminal GST; dsDNA, one strand shown. The procedure, abridged:
as §1

Assay [6] has as its target T5, EHF (Homo sapiens, UniProt Q9NZC4 1-300).
T5 sequence: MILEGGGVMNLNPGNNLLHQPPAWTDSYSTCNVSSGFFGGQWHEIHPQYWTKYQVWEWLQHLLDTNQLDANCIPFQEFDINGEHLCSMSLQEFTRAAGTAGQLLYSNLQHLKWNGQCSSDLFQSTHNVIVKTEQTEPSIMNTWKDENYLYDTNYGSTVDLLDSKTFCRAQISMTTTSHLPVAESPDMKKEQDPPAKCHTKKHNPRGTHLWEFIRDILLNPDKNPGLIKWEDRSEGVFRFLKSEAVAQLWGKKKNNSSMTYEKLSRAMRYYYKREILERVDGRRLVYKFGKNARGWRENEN
To be noted: protein: recombinant; tags: N-terminal GST; dsDNA, one strand shown. The method in brief: as §1

The target of assay [7] is SPI1 (Homo sapiens, UniProt P17947 1-270). To be noted: protein: recombinant; tags: N-terminal GST; dsDNA, one strand shown. The method in brief: as §1
Assay [8] addresses SPIB (Homo sapiens, UniProt Q01892 1-262). To be noted: protein: recombinant; tags: N-terminal GST; dsDNA, one strand shown. The method in brief:
as §1

Assay [9] has as its target T6, ELK3 (Homo sapiens, UniProt P41970 1-407).
T6 sequence: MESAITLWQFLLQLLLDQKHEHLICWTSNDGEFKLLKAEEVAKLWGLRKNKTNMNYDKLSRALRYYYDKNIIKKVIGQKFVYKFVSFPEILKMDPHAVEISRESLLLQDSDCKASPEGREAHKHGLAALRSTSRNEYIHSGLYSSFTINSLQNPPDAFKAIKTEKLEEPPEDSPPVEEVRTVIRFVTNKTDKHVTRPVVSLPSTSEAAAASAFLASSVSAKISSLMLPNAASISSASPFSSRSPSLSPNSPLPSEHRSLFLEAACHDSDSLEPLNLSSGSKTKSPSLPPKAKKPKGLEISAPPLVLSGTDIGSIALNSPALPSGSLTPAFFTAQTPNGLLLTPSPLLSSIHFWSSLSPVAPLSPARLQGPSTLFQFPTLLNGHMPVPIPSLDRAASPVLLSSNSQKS
To be noted: protein: recombinant; tags: N-terminal GST; dsDNA, one strand shown. The method in brief: as §1

Assay [10] addresses T7, FEV (Homo sapiens, UniProt Q99581 1-238).
T7 sequence: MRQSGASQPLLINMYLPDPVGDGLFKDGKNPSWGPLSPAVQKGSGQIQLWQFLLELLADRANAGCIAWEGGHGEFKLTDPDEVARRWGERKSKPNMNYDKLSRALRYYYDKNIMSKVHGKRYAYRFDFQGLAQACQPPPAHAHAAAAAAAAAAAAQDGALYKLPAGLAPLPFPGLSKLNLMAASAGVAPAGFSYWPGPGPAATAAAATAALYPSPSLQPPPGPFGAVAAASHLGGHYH
The following applies: protein: recombinant; tags: N-terminal GST; dsDNA, one strand shown. The method in brief: as §1

Assay [11] concerns the target ETV5 (Homo sapiens, UniProt P41161 1-510). To be noted: protein: recombinant; tags: N-terminal GST; dsDNA, one strand shown. The method in brief:
as §1

Assay [12] concerns the target HSF1 (Homo sapiens, UniProt Q00613 1-529). The following applies: protein: recombinant; tags: N-terminal GST; chain copies: 3; dsDNA, one strand shown. The method in brief:
as §1

For assay [13], the target named is T8, SPIC (Homo sapiens, UniProt Q8N5J4 1-248).
T8 sequence: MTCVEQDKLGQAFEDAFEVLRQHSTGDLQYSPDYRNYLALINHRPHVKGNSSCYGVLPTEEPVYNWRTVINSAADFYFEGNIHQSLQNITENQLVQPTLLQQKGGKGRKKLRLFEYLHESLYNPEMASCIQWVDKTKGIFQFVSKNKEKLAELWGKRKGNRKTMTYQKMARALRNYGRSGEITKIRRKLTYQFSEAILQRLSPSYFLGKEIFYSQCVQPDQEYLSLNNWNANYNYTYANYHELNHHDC
To be noted: protein: recombinant; tags: N-terminal GST; dsDNA, one strand shown. The procedure, abridged:
as §1

Assay [14] has as its target ELF4 (Homo sapiens, UniProt Q99607 1-663). To be noted: protein: recombinant; tags: N-terminal GST; dsDNA, one strand shown. The procedure, abridged:
as §1

Assay [15] has as its target T9, ELK4 (Homo sapiens, UniProt P28324-2 1-405).
T9 sequence: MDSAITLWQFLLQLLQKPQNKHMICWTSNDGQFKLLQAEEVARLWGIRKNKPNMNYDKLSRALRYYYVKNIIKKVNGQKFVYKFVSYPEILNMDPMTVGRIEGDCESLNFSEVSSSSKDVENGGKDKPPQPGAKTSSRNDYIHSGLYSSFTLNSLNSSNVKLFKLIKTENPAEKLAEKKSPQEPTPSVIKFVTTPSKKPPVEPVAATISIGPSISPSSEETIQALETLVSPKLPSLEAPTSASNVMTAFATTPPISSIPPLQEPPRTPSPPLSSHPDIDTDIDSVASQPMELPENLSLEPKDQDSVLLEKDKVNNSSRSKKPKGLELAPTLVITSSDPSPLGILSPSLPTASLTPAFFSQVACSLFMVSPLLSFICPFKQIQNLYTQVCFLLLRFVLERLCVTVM
To be noted: protein: recombinant; tags: N-terminal GST; dsDNA, one strand shown. The procedure, abridged:
as §1

The target of assay [16] is T10, ETV2 (Homo sapiens, UniProt O00321 1-342).
T10 sequence: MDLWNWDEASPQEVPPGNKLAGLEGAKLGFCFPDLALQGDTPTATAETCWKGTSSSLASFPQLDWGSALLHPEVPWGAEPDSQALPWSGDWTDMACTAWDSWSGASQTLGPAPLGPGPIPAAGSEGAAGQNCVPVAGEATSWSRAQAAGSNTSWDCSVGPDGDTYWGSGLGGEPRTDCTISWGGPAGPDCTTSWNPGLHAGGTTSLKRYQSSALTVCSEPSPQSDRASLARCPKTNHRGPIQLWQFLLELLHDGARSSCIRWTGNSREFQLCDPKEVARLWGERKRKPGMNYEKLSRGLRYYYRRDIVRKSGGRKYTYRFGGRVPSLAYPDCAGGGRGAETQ
To be noted: protein: recombinant; tags: N-terminal GST; dsDNA, one strand shown. The procedure, abridged:
as §1

Assay [17] has as its target T11, ELF3 (Homo sapiens, UniProt P78545 1-371).
T11 sequence: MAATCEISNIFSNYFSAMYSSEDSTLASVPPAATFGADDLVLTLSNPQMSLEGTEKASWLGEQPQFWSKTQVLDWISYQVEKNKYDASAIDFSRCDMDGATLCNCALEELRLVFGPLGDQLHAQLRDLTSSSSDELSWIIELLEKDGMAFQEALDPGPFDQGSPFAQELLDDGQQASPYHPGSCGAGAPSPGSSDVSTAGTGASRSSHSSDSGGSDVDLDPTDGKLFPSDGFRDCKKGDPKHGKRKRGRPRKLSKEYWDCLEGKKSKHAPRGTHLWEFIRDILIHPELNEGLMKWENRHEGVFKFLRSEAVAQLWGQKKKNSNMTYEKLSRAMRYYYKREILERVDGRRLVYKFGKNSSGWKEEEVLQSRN
The following applies: protein: recombinant; tags: N-terminal GST; dsDNA, one strand shown. The procedure, abridged: as §1

Assay [18] deals with ETV1 (Homo sapiens, UniProt P50549 1-477). To be noted: protein: recombinant; tags: N-terminal GST; dsDNA, one strand shown. The procedure, abridged: as §1
ETV1, sequence (P50549 whole entry): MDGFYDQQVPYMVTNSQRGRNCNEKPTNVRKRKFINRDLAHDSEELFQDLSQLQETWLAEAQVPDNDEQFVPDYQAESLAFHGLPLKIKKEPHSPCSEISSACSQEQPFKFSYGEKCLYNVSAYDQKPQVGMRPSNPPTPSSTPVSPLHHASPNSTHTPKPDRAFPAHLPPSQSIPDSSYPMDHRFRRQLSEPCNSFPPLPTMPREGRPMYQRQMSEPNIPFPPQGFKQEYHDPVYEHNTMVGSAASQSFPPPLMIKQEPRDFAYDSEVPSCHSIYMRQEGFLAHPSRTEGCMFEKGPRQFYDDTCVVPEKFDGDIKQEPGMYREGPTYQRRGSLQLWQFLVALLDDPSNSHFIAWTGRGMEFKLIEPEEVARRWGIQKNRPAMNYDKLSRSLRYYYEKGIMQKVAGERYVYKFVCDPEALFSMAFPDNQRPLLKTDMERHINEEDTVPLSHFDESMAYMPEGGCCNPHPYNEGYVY

ELF4, sequence (Q99607 whole entry): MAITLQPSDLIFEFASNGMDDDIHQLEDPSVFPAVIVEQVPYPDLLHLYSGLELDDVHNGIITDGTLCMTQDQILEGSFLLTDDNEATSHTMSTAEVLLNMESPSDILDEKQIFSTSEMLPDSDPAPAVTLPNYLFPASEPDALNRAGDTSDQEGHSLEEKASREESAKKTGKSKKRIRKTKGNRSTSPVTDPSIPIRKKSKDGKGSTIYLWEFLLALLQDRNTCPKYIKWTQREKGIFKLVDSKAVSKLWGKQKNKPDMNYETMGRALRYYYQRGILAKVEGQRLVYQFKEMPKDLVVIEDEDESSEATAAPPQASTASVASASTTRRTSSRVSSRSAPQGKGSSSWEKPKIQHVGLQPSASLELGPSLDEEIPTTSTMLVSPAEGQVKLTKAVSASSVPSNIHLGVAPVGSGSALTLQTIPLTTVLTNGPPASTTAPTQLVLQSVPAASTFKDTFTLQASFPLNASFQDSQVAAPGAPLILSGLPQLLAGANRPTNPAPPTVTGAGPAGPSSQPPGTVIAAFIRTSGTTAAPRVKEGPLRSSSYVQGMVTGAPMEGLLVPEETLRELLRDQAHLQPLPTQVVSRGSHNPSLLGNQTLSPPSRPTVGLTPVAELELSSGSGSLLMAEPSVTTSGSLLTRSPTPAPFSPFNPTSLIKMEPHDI
SPIB, sequence (Q01892 whole entry): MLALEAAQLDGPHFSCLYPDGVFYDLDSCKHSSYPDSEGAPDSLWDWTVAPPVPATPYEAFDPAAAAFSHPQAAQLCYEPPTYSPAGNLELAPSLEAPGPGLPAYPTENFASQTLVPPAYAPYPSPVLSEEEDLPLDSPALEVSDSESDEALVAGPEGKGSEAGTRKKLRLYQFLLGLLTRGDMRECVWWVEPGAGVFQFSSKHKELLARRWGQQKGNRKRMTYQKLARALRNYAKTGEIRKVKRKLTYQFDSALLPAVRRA
HSF1, sequence (Q00613 whole entry): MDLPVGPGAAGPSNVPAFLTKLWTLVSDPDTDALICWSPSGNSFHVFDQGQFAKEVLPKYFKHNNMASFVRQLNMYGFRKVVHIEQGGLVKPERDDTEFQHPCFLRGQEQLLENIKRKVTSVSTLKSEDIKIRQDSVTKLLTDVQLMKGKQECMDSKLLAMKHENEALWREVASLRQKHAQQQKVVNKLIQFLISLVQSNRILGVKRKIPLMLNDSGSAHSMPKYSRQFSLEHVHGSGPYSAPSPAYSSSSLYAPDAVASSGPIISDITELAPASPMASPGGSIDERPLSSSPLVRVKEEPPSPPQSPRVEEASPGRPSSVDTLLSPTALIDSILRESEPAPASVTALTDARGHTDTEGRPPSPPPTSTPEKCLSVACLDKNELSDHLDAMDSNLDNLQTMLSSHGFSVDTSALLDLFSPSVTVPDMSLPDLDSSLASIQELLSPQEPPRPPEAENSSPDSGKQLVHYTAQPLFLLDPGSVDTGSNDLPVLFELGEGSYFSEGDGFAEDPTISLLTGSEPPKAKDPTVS
ETV5, sequence (P41161 whole entry): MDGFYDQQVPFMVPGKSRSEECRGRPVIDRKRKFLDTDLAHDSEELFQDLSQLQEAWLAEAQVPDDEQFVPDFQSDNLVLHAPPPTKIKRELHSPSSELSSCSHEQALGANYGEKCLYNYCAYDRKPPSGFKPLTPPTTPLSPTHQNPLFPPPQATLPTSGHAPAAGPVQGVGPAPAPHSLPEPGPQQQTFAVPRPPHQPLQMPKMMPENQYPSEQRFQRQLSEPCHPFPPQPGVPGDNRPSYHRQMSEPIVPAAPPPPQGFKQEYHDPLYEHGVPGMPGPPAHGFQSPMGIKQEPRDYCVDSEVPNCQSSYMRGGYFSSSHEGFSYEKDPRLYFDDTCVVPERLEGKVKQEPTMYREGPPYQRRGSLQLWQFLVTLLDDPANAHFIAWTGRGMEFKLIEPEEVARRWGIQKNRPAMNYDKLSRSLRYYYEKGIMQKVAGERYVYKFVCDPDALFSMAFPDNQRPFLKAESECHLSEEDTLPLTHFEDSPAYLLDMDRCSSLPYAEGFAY
ELF1, sequence (P32519 whole entry): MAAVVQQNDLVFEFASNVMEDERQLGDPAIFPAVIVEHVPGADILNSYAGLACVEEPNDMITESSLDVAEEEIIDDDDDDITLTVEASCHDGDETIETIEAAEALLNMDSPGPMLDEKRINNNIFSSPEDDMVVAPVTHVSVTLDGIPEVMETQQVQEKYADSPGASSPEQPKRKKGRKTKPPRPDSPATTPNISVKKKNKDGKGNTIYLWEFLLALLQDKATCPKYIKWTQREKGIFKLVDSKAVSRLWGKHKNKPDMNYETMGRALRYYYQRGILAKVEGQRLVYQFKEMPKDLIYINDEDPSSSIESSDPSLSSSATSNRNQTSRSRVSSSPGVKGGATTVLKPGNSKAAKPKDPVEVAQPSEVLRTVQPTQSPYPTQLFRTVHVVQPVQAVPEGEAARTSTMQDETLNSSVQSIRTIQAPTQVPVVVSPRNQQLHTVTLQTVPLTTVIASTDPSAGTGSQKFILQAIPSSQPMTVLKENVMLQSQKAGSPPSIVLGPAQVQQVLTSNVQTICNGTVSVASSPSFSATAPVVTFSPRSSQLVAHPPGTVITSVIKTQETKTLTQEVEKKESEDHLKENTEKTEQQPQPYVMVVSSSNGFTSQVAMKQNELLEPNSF

For AAACTG, the binding signal in assay [1] is 1.09 fold enrichment (6-mer frequency, TF over GST control); in assay [2], 1.11 fold enrichment (6-mer frequency, TF over GST control); in [3] it was 1.17 fold enrichment (6-mer frequency, TF over GST control); in [4], 1.01 fold enrichment (6-mer frequency, TF over GST control); in assay [5], 1.09 fold enrichment (6-mer frequency, TF over GST control); in assay [6], 1.06 fold enrichment (6-mer frequency, TF over GST control). The binding signal in [7] is 1.12 fold enrichment (6-mer frequency, TF over GST control); in assay [8], 1.1 fold enrichment (6-mer frequency, TF over GST control); in assay [9] it was 1.32 fold enrichment (6-mer frequency, TF over GST control); in assay [10], 1.06 fold enrichment (6-mer frequency, TF over GST control); in [11], 1.09 fold enrichment (6-mer frequency, TF over GST control); in [12] it was 1.01 fold enrichment (6-mer frequency, TF over GST control). Also, the binding signal in assay [13] is 1.07 fold enrichment (6-mer frequency, TF over GST control); in [14] it was 1.1 fold enrichment (6-mer frequency, TF over GST control); in assay [15] it was 1.06 fold enrichment (6-mer frequency, TF over GST control); in [16] it was 1.09 fold enrichment (6-mer frequency, TF over GST control); in [17], 1.01 fold enrichment (6-mer frequency, TF over GST control); in assay [18] it was 1.13 fold enrichment (6-mer frequency, TF over GST control).

The record behind these values is PMC7862700, “An all-to-all approach to the identification of sequence-specific readers for epigenetic DNA modifications on cytosine”.
